Where a chain is given by its changes, count along the chain named.

Common to all, as to assay: PBM; 200 nM protein, PBS
Holding throughout (conditions): dsDNA, one strand shown

The target in test [1] is T1, SIX6 (Homo sapiens, UniProt O95475 114-200, L167I).
T1 sequence: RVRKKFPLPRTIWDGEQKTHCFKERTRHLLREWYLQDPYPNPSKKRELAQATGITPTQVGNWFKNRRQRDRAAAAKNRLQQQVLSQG

For test [2], the target named is T2, SIX6 (Homo sapiens, UniProt O95475 114-200, T165P).
T2 sequence: T1 sequence with T52P, I54L

For test [3], the target named is T3, SIX6 (Homo sapiens, UniProt O95475 114-200, L167M).
T3 sequence: T1 sequence with I54M

In test [4] the target is T4, SIX6 (Homo sapiens, UniProt O95475 114-200, T165G).
T4 sequence: T1 sequence with T52G, I54L

Test [5] concerns the target T5, SIX6 (Homo sapiens, UniProt O95475 114-200, T139Q).
T5 sequence: T1 sequence with T26Q, I54L

Test [6] addresses T6, SIX6 (Homo sapiens, UniProt O95475 114-200, L167V).
T6 sequence: T1 sequence with I54V

The target of test [7] is T7, SIX6 (Homo sapiens, UniProt O95475 114-200, T165I).
T7 sequence: T1 sequence with T52I, I54L

In the case of CCCGGCGG, the binding signal in the test with SIX6 [1] was 9.11 upbm affinity estimate (log intensity, higher = more binding, comparable within an allelic series); with SIX6 [2], 8.96 upbm affinity estimate (log intensity, higher = more binding, comparable within an allelic series); with SIX6 [3] it was 9 upbm affinity estimate (log intensity, higher = more binding, comparable within an allelic series); with SIX6 [4], 9.14 upbm affinity estimate (log intensity, higher = more binding, comparable within an allelic series); with SIX6 [5], 9.18 upbm affinity estimate (log intensity, higher = more binding, comparable within an allelic series); with SIX6 [6], 9.07 upbm affinity estimate (log intensity, higher = more binding, comparable within an allelic series). Also, the binding signal with SIX6 [7] is 9.08 upbm affinity estimate (log intensity, higher = more binding, comparable within an allelic series).

The values are drawn from publication PMC11006913.
